MsrA act – activates bovine MsrA enzyme. purified bovine MsrA, absorbance read-out. activation, % at 10.6 µM. actives 0.3% (n = 360,000); in the data active = activation above about 7.5%
MsrA inhibitor – inhibits bovine methionine sulfoxide reductase A; purified bovine MsrA, absorbance read-out; inhibition, % at 15.5 µM; actives 0.75% (n = 360,000)
SMARCA2 act – activators of SMARCA2 function | activation, % at 9.1 µM | actives 1% (n = 370,000) | MG213 cells, MMTV-luciferase reporter, dexamethasone, overnight; in the data active = activation above about 7.8%
KLK7 zymogen act – activates the human kallikrein-7 zymogen | P49862 | purified proKLK7, EDANS-DABCYL substrate fluorescence; 100% is mature enzyme control, 0% vehicle | activation, % at 7 µM | actives 0.9% (n = 370,000) | AID 652039;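 active = activation above the mean of all tested compounds plus 3 SD, computed per campaign excluding outliers beyond control limits, cut at about 13% in these data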
Target sequence (P49862 whole entry, looked up): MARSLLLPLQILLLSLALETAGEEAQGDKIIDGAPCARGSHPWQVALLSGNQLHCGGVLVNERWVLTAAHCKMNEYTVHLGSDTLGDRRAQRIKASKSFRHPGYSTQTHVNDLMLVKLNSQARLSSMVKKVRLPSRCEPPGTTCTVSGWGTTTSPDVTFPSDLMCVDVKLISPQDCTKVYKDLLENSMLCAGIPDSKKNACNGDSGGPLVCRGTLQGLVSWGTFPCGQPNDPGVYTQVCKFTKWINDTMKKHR
MsrA conf – confirmation of bovine MsrA inhibitors. shares compounds with MsrA inhibitor. purified bovine MsrA, absorbance read-out. inhibition, % at 15.5 µM. actives 41% (n = 2,300);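 note: coupled to thioredoxin reductase with NADPH and selenocystamine and DMSO as substrate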
A number is an active result; - = inactive; . = no result given. The list is not random: actives were taken first. Their share in the collection is about 2.8%. Cut-off read from the data, not from the text of the source, unless noted: active = inhibition above about 4.5%; inactive = the rest.

SMILES | MsrA act | MsrA inhibitor | SMARCA2 act | KLK7 zymogen act | MsrA conf
Nc1nc2ccccc2n1/N=C/c1ccc2c(c1)OCO2 | - | 19 | - | - | 14
CC(COc1ccc(C(F)(F)F)cc1)CN1CCC(C(O)(c2ccccc2)c2ccccc2)CC1 (configuration not stated) | . | . | - | - | .
Cc1cc(C)cc(N=Cc2ccc([N+](=O)[O-])s2)c1 | - | - | - | - | .
CCOc1ccccc1OCCCC(=O)Nc1nc2ccccc2[nH]1 | - | - | - | - | .
CC(=O)Nc1nc2cc(N)ccc2s1 | - | - | - | - | .
CCOc1cc(N2CCOCC2)c(OCC)cc1NC(=O)CSc1ncccc1C(=O)O | - | - | - | - | .
O=C(N/N=C/c1ccc(Br)s1)c1ccncc1 | - | 4.7 | - | - | 4.8
O=C1NC[C@@H](CCCCN2C[C@H](Cc3ccccc3)N(CCc3ccccc3)C(=O)C2=O)N(CCc2ccccc2)C1=O | - | - | - | - | .
CCNc1nc(NCC)nc(N/N=C/c2ccc(O)c(O)c2)n1 | - | - | - | - | .
COCCNC(=O)/C(C#N)=C1\N=C(NC(=O)c2ccco2)c2ccccc21 | - | 4.8 | - | - | -
CC(=O)Nc1sc(C)c(C)c1CN1CCN(Cc2ccccc2)CC1 | - | - | - | - | .
O=C(O)Cc1sc(Nc2ccccc2)nc1-c1cccs1 | - | 4.9 | - | - | -
O=Cc1c(-c2ccc(F)cc2)nc2ccccn12 | - | 9.1 | - | - | -
O=C(NN1CCCCC1)NN1CCCCC1 | - | - | - | - | .
CCN(CC)CCCn1c2c(c(SCC(=O)Nc3cccc4ccccc34)nc1=O)CCC2 | - | - | - | - | .
COC(=O)C(C(=O)OC)c1ccccc1NC(=O)OCc1ccccc1 | . | - | - | - | .
CCOc1ccc(/C=N/n2nnnc2N)cc1OCC | - | 4.8 | - | - | -
CC(=O)Cc1nsc(NC(=O)c2ccc(-c3ccc(F)cc3)o2)n1 | - | 7.0 | - | - | 5.4
CCc1cc2c(=O)c(-c3nc4ccccc4n3C)c(C)oc2c(CN2CCOCC2)c1O | - | 5.0 | - | - | -
CC1CC(C)CN(C(=O)CSC2=Nc3ccccc3C3=NC(Cc4c[nH]c5ccccc45)C(=O)N23)C1 (configuration not stated) | - | . | . | . | .
CC(c1nccs1)N(C)c1nc2nonc2nc1N(C)C (configuration not stated) | - | 4.9 | - | - | -
CSc1ccc(/C=C(\C(=O)O)c2ccc(S(=O)(=O)N3CCCCC3)s2)cc1 | - | 5.9 | - | - | -
COc1ccc(-c2cc(=O)oc3c(C)c(OC(C)C(C)=O)ccc23)cc1 (configuration not stated) | - | 22 | - | - | 16
CN1/C(=C/C(=O)C2CC2)C(C)(C)c2ccccc21 | - | 5.8 | - | - | 5.1
c1csc(C2CCCN2c2nc3nonc3nc2NC2CC2)n1 (configuration not stated) | - | 5.7 | - | - | -
SMILES | MsrA act | MsrA inhibitor | SMARCA2 act | KLK7 zymogen act | MsrA conf
COC(=O)C1=C(C)N(Cc2cccc(C(F)(F)F)c2)C(=NCc2cc(OC)c(OC)c(OC)c2)NC1CCc1ccccc1 (configuration not stated) | . | - | - | - | .
CCOC(=O)[C@H]1[C@H]2COc3ccc(Cl)cc3[C@@H]2N2C(=O)CN(CC3CCCO3)C(=O)[C@@]12C (some centres not stated) | - | - | - | - | .
Cc1ccc[n+](-c2[nH]c(=O)sc2/C=N/NC(=O)c2ccccc2[O-])c1 | - | 4.9 | - | - | -
CCOC(=O)C1(C)CCCN(C(=O)c2ccc3ccccc3c2)C1 (configuration not stated) | - | - | - | - | .
O=C(Nc1ccc(S(=O)(=O)N2CCOCC2)cc1)c1ccc(Cl)c([N+](=O)[O-])c1 | - | - | - | - | .
N#Cc1cc2ccncc2c2ccccc12 | - | - | - | - | .
COc1cc(OC)cc(-c2oc(=O)c3cc(OC)c(OC)cc3c2C#CCCO)c1 | - | 11 | - | - | 7.8
COc1ccc(S(=O)(=O)NCc2cn3c(C)csc3n2)cc1F | - | - | - | - | .
Cc1ccc(-c2c(C#N)c(N)n(-c3ccccc3C)c(=O)c2C#N)cc1 | - | - | - | - | .
N#C/C(C(=O)N1CCOCC1)=C1\Nc2ccccc2S1 | - | 7.9 | - | - | 5.7
Nc1ccc(C=Cc2ccc(N)cc2)cc1 | - | 5.2 | - | - | -
Nc1nc(OCc2ccccc2)c2[nH]cnc2n1 | - | - | - | - | .
COc1cc(OC)cc(C(=O)NCC2CCN(C(=O)C(=O)c3cccs3)CC2)c1 | . | - | - | - | .
COc1ccc(/C(O)=C(\C#N)c2nc3ccccc3n2C)cc1OC | - | 6.9 | - | - | 6.0
C/C(=N\N=C(/N)SC1CC(=O)N(c2ccccc2)C1=O)c1cccs1 (configuration not stated) | - | 5.1 | - | - | -
Cc1[nH][nH]c(=O)c1C=Nc1ccc(C(F)(F)F)cc1 | - | - | - | - | .
Cc1ccc(/C=C/C(=O)OCC(=O)NC(C)c2ccccc2)o1 (configuration not stated) | - | 6.5 | - | - | -
CC(=O)c1cnc2sccn2c1=O | - | 6.2 | - | - | -
N/C(=N\N=C\c1ccco1)SC1CC(=O)N(c2ccccc2)C1=O (configuration not stated) | - | 6.8 | - | - | -
O=C(Nc1ccc(Cl)cc1)c1csc([C@@H]2O[C@H](CO)[C@@H](O)[C@H]2O)n1 | - | - | - | - | .
CCOc1cc(/C=N/NC(=O)N/N=C/c2ccc(O)c(OCC)c2)ccc1O | . | 5.5 | - | - | -
O=C(Nc1ccc2nc(-c3cccs3)[nH]c2c1)c1ccco1 | - | 4.7 | - | - | -
CCN(CCC#N)c1ccc(/C=N/Nc2nc(C)cc(=O)[nH]2)c(C)c1 | - | 6.0 | - | - | 4.7
CCOC(=O)/C(=C/c1c[nH]c2ccccc12)NC(C)=O | - | 5.0 | - | - | -
COc1ccc(NC(=O)/C=C/c2ccco2)cn1 | - | 4.9 | - | - | -
SMILES | MsrA act | MsrA inhibitor | SMARCA2 act | KLK7 zymogen act | MsrA conf
COc1cccc(/C=N/NC(=O)c2[nH]c(C)c(C(=O)N/N=C/c3cccc(OC)c3)c2C)c1 | - | - | - | - | .
CCc1cc2c(=O)c(-c3nc4ccccc4n3C)c(C)oc2c(CN2CCN(CCO)CC2)c1O | - | 5.2 | - | - | -
Cc1ccc(Nc2ccc([N+](=O)[O-])nc2[N+](=O)[O-])cc1 | - | 5.3 | - | - | 5.0
O=c1[nH]c(=S)[nH]cc1S(=O)(=O)c1cccc(Cl)c1 | - | 5.8 | - | - | -
O=S(=O)(c1ccc(C(F)(F)F)cc1)N1CCCc2nc(-c3ccccc3)ccc21 | . | - | - | - | .
C[C@H](O)[C@@H]1C(=O)N2CCc3c([nH]c4c(-c5ccc6c(c5)OCO6)cccc34)[C@@H]2C[C@@H]1N(C)C(=O)OCc1ccccc1 | . | . | - | - | .
C(=C\c1ccccc1)/C=N/Nc1nc(N2CCOCC2)nc(N2CCOCC2)n1 | - | 7.5 | - | - | 6.8
